Source: PubChem BioAssay
Only some compounds are listed: those with a hit (about 3.7% of all), similar ones and a draw of the others.
Anthrax LF inh2 = Bacillus anthracis LF protease inhibitors, primary screen, biochemical, multiplex microsphere, MLPCN library. Lethal factor (Bacillus anthracis), P15917. AID 588501, 2011. multiplex microsphere protease cleavage assay. 360,000 tested, 0.12% active. inhibition, % at 10 µM; note: plate controls were buffer without enzyme for full effect and enzyme alone for no effect
BoNT-A LC inh2 = BoNT/A light chain protease inhibitors, primary screen, biochemical, flow cytometry, MLPCN library; Botulinum neurotoxin type A light chain protease (Clostridium botulinum A str. ATCC 3502); multiplex microsphere protease substrate cleavage; inhibition, % at 10 µM; 360,000 tested, 0.17% active; note: plate controls were buffer without enzyme for full effect and enzyme alone for no effect
Bead autofluor = flagged as autofluorescent in microsphere protease counterscreen. compound autofluorescence counterscreen, microsphere flow cytometry; active compounds read high. fluorescence intensity (concentration not given with the values). 360,000 tested, 3.1% active; in the data active = fluorescence intensity above about 16000; inconclusive = no clear call, values can overlap the other calls
BoNT-F LC inh = BoNT/F light chain protease inhibitors, primary screen, biochemical, flow cytometry, MLPCN library | Botulinum neurotoxin type F light chain protease (Clostridium botulinum) | Multiplex microsphere protease cleavage assay | inhibition, % at 10 µM | 360,000 tested, 0.22% active | AID 588497, 2011; in the data active = inhibition above about 35%, passing the limit was not always enough; inconclusive = no clear call, values can overlap the other calls; note: plate controls were buffer without enzyme for full effect and enzyme alone for no effect
MazEF act = activators of E. coli MazEF toxin-antitoxin RNase, primary screen, biochemical, fluorescence, uHTS; activation, % at 20 µM; Endoribonuclease toxin MazF (Escherichia coli (strain K12)), P0AE70; FAM/BHQ RNA-DNA oligo cleavage fluorescence, 5 h; 350,000 tested, 0.32% active; AID 504720, 2011; in the data active = activation above about 50%
* = called active by the depositor. Cut-off read from the data, not from the text of the source, unless noted: active = inhibition above about 30%; inconclusive = no clear call, values can overlap the other calls; inactive = below that.

How did CCc1ccc(CNCCSc2nnnn2C)cc1 do in these assays?
Anthrax LF inh2: -1; BoNT-A LC inh2: -1; Bead autofluor: 23525*; BoNT-F LC inh: -6; MazEF act: 9

Results for CCOC(=O)c1cc(NC(=O)N(CC)CC)c(C)nc1C ?
Anthrax LF inh2: 1; BoNT-A LC inh2: -2; Bead autofluor: 24580*; BoNT-F LC inh: -3; MazEF act: -3

What do the screens show for `COc1ccc(/C=C2/SC(=O)N(CC(=O)NCCC(C)C)C2=O)cc1OC`?
Anthrax LF inh2: 2; BoNT-A LC inh2: -1; Bead autofluor: 4196; BoNT-F LC inh: 1; MazEF act: 7

Results for CC(=O)Nc1cccc(-c2nnc(SCC(=O)N3CCCCC3)n2C)c1 ?
Anthrax LF inh2: 0; BoNT-A LC inh2: -2; Bead autofluor: 24749*; BoNT-F LC inh: -3; MazEF act: -2

How did O=C(NCCc1ccncc1)C(F)(F)F do in these assays?
Anthrax LF inh2: 0; BoNT-A LC inh2: -1; Bead autofluor: 24347*; BoNT-F LC inh: 0; MazEF act: -2

Results for Cc1noc(C)c1C(=O)Nc1ccc(Cl)cc1C(F)(F)F ?
Anthrax LF inh2: -7; BoNT-A LC inh2: -1; Bead autofluor: 23519*; BoNT-F LC inh: -2; MazEF act: 4

How did CC(C)[C@H]1COC(NC2=N[C@@H](C(C)C)CO2)=N1 do in these assays?
Anthrax LF inh2: -2; BoNT-A LC inh2: 0; Bead autofluor: 3975; BoNT-F LC inh: -1; MazEF act: 3

How did COc1ccccc1N1CCN(C(=O)c2cc(-c3ccc(C)cc3)on2)CC1 do in these assays?
Anthrax LF inh2: 6; BoNT-A LC inh2: 0; Bead autofluor: 6118; BoNT-F LC inh: 7; MazEF act: -10

What do the screens show for `Cc1sc(-c2ccccn2)nc1OC(=O)c1ccc(Cl)c(Cl)c1`?
Anthrax LF inh2: 0; BoNT-A LC inh2: -1; Bead autofluor: 23143*; BoNT-F LC inh: -3; MazEF act: 7

What do the screens show for `CCc1nc2c(OCCC3CCCCC3)cccn2c1N(C)C(=O)C(C)C`?
Anthrax LF inh2: 0; BoNT-A LC inh2: 0; Bead autofluor: 3860; BoNT-F LC inh: 0

How did COc1ccc(-c2c(C)nn(-c3ccccc3)c2N)cc1 do in these assays?
Anthrax LF inh2: -1; BoNT-A LC inh2: inconclusive; Bead autofluor: 20023*; BoNT-F LC inh: 5; MazEF act: -1

How did CCN(CC)CCNC(=O)CNC(=O)c1nn(-c2ccc(OC)c(OC)c2)c(=O)c2ccccc12 do in these assays?
Anthrax LF inh2: 8; BoNT-A LC inh2: -2; Bead autofluor: 3319; BoNT-F LC inh: -6; MazEF act: 3

Results for N/C(=N\OC(=O)c1cccc(Br)c1)c1ccc(Br)cc1 ?
Anthrax LF inh2: -4; BoNT-A LC inh2: 0; Bead autofluor: 3015; BoNT-F LC inh: -7; MazEF act: -8

Results for CS(=O)(=O)N(CC(=O)NCc1ccccc1)C1CCCCC1 ?
Anthrax LF inh2: -2; BoNT-A LC inh2: 0; Bead autofluor: 4600; BoNT-F LC inh: -4; MazEF act: 4

How did CCOC(=O)CSc1nc2c(c(=O)[nH]c(=O)n2C)n1Cc1ccccc1 do in these assays?
Anthrax LF inh2: 1; BoNT-A LC inh2: 1; Bead autofluor: 3123; BoNT-F LC inh: inconclusive; MazEF act: -22

What do the screens show for `CCc1ccccc1N=C1S/C(=C/c2ccccc2OCC(=O)N2CCOCC2)C(=O)N1C`?
Anthrax LF inh2: -2; BoNT-A LC inh2: 0; Bead autofluor: 2453; BoNT-F LC inh: -4; MazEF act: -4

Results for COc1ccc(C(=O)n2c(SC)nc3cc4c(cc32)OCCO4)cc1 ?
Anthrax LF inh2: -3; BoNT-A LC inh2: 2; Bead autofluor: 10562; BoNT-F LC inh: 12; MazEF act: 1

What do the screens show for `CCOC(=O)C1c2cccc(O)c2CCN1C(C)=O` (stereo unspecified)?
Anthrax LF inh2: -3; BoNT-A LC inh2: 0; Bead autofluor: 3405; BoNT-F LC inh: 1; MazEF act: 6

Results for COCCC1CCCCN1C(=O)c1cc(COc2ccc(-n3cncn3)cc2)on1 (stereo unspecified) ?
Anthrax LF inh2: -44; BoNT-A LC inh2: -170; Bead autofluor: 35235*; BoNT-F LC inh: -303; MazEF act: -4

What do the screens show for `CCOC(=O)c1nnn(-c2nonc2N)c1CN1CCCCCC1`?
Anthrax LF inh2: -2; BoNT-A LC inh2: 1; Bead autofluor: 16135*; BoNT-F LC inh: 4; MazEF act: 5
